The values that follow come from publication PMC4336329 (PLoS ONE, 2015).

About 14,000 (4.5%) of roughly 310,000 compounds showed an effect of 50% or more. Effects have a minus sign here. The full list was thinned out, with strong results kept by preference.
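Also: peak tail current of the secondary pulse compared with the same well before compound.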

Sequence of human ether-à-go-go-related gene (hERG) potassium channel (Q12809 whole entry, looked up): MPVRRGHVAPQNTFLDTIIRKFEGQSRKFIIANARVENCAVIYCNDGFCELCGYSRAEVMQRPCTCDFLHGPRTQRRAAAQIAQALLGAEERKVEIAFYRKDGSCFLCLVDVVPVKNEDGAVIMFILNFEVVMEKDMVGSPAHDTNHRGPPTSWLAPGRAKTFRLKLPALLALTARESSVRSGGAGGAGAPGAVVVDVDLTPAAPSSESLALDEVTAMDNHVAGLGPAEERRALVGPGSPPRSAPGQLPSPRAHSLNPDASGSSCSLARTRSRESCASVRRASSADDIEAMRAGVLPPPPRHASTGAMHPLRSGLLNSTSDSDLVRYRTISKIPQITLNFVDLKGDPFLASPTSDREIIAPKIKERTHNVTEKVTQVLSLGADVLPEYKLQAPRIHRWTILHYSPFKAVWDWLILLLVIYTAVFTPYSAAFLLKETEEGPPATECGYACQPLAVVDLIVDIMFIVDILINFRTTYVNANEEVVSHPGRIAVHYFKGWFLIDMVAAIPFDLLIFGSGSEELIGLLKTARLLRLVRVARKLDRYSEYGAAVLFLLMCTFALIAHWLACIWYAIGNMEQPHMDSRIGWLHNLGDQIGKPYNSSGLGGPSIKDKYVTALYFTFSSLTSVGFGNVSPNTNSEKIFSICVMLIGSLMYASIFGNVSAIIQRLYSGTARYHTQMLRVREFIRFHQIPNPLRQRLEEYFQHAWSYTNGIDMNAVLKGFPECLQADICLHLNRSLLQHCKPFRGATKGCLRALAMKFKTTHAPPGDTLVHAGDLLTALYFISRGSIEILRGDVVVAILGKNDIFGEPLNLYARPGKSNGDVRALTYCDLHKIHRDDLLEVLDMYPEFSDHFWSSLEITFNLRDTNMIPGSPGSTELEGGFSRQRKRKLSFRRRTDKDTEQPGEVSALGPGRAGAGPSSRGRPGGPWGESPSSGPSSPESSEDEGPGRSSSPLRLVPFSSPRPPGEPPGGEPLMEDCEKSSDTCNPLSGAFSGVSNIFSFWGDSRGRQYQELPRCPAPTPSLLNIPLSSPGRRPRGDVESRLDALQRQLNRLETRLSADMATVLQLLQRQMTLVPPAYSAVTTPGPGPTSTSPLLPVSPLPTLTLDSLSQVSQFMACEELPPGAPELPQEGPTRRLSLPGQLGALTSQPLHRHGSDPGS

The assay concerns the target human ether-à-go-go-related gene (hERG) potassium channel (human, UniProt Q12809). The experiment in a line: primary screen, population patch clamp on CHO cells stably expressing hERG; higher = less effect of the substance.
Turning to `COc1ccccc1NC(=O)COC(=O)c1ccccc1C(=O)N1CCN(c2ccccc2)CC1`, the “hERG current change (%, negative = inhibition) at 10uM” value is given as -42.3%. With `O=C(CN1CCCCC1)N1CCc2ccccc21` the figure was -6%; with `O=C1C=C(c2cccc(Cl)c2)C[C@@H](c2ccc(Cl)cc2)C1`, 24.4%.

`CCOC(=O)c1ccc(NC(=O)CCc2nc(-c3ccc(C)cc3)no2)cc1`: the “hERG current change (%, negative = inhibition) at 10uM” value is 5.14%.

For the compound `O=C(CN1C(=O)NC2(CCCC2)C1=O)N1CCN(c2cccc(C(F)(F)F)c2)CC1`, the “hERG current change (%, negative = inhibition) at 10uM” value was found to be -24.5%.

For `CCc1cccc(NC(=O)c2ccc3c(=O)n4c(nc3c2)CCCCC4)c1`, the “hERG current change (%, negative = inhibition) at 10uM” value is recorded as -76.6%. Take `CCOC(=O)c1c(NC(=O)Cn2cnc3scc(-c4ccc(C)cc4)c3c2=O)sc(C)c1C`: the “hERG current change (%, negative = inhibition) at 10uM” value is -14.5%.

In the case of `Cn1c(CCN2CCOCC2)nc2cc(NC(=O)COc3ccc([N+](=O)[O-])cc3)ccc21`, the “hERG current change (%, negative = inhibition) at 10uM” value is -21.1%.

In the case of `COc1cc(CNn2cnnc2)ccc1OCC(=O)NC(C)(C)C`, the “hERG current change (%, negative = inhibition) at 10uM” value is recorded as 1.29%. Take `O=C1c2ccccc2C(=O)N1CCc1nc2ccccc2c(=O)n1CCCn1ccnc1`: the “hERG current change (%, negative = inhibition) at 10uM” value is listed as -62.5%. For the compound `CCOc1cc(/C=C2/C(=N)N3N=C(C)SC3=NC2=O)ccc1OS(=O)(=O)c1ccc(C)cc1`, the “hERG current change (%, negative = inhibition) at 10uM” value came out at 0.16%.

For the compound `Cc1ccnc(NC(=O)C2CCN(S(=O)(=O)c3ccc4ccccc4c3)CC2)c1`, the “hERG current change (%, negative = inhibition) at 10uM” value was 7.94%. On to `COC(=O)c1ccc(CSc2ccc3nnc(-c4ccc(OC)c(OC)c4)n3n2)o1`, for which the “hERG current change (%, negative = inhibition) at 10uM” value was -15.1%. Next, `Cc1cc(S(=O)(=O)Nc2cccc(C(=O)O)c2)c(C)c(S(=O)(=O)c2ccc(Cl)cc2)c1`: 18.8%; `COc1ccc2[nH]c(=O)c(CN(Cc3cccs3)C(=S)Nc3ccccc3)cc2c1`: 16.7%; `Cc1ccc2[nH]c(O)c(N=NC(N)=S)c2c1`: 19.3%.

As for `OCCC1CN(Cc2cn[nH]c2C2CCCCC2)CCN1Cc1ccccc1` (stereo not shown), the “hERG current change (%, negative = inhibition) at 10uM” value is 0.824%. Consider `C/C(=N\NC(=O)CNC(=O)c1cccs1)c1ccc(Cl)c(Cl)c1`, for which the “hERG current change (%, negative = inhibition) at 10uM” value is given as -2.25%. As to `C=CCNCCCCOc1c(Cl)cc(C)cc1Br.O=C(O)C(=O)O`, the “hERG current change (%, negative = inhibition) at 10uM” value came to -31.7%. `CC(=O)c1ccc(Sc2nnc(C)s2)c([N+](=O)[O-])c1`: the “hERG current change (%, negative = inhibition) at 10uM” value is given as 1.07%.

For `COC(=O)c1ccc(/C=N/NC(=O)c2cccc(F)c2)cc1`, the “hERG current change (%, negative = inhibition) at 10uM” value is recorded as 6.65%. For `COc1ccc(NC(=O)CSc2cn[nH]n2)cc1OC`, the “hERG current change (%, negative = inhibition) at 10uM” value was 31.4%. `COC(=O)c1cccc(NC(=O)CCNC(=O)c2ccc([N+](=O)[O-])cc2)c1`: the “hERG current change (%, negative = inhibition) at 10uM” value is given as -48%.

As for `COc1ccc(N2C(=O)c3ccccc3NC2c2ccc(OC)c(CSc3ccccn3)c2)cc1` (stereo not shown), the “hERG current change (%, negative = inhibition) at 10uM” value was 2.62%. In the case of `O=C(CC1CCCC1)Nc1cc(C(F)(F)F)ccc1-n1cncn1`, the “hERG current change (%, negative = inhibition) at 10uM” value was -10.4%. Next, `O=C(c1cc(COc2cccc(C(F)(F)F)c2)on1)N1CCSCC1`: -17%; `CCOc1ccc(CC(=O)Nc2cccc(-c3ccc4nnc(C)n4n3)c2)cc1`: -51.1%; `CC(=O)N1CCN(c2nnc(-c3ccccc3)c3ccccc23)CC1`: 3.22%. On to `CCC(C)(C)NC(=O)C(c1ccc(OC)cc1)N(C(=O)CCC(=O)Nc1cc(C)on1)c1ccc2c(c1)OCCO2` (stereo not shown), for which the “hERG current change (%, negative = inhibition) at 10uM” value is 11.1%. In the case of `COc1cc(N/C(N)=N/c2nc(C)cc(C)n2)cc(OC)c1`, the “hERG current change (%, negative = inhibition) at 10uM” value was determined as -49.8%.

As for `Cc1noc(C)c1COc1ccc(CC(=O)NC2CCCCCC2)cc1`, the “hERG current change (%, negative = inhibition) at 10uM” value came out at 39.5%. Turning to `CCn1c(SCC(=O)Nc2ccc(OC)cc2)nc2nc3c(cc2c1=O)COC(C)(C)C3`, the “hERG current change (%, negative = inhibition) at 10uM” value is reported as -72.6%. With `CCOc1ccccc1NC(=O)Nc1ccsc1C(=O)OC` the figure was -62%; with `COc1cc(OC)cc(C(=O)NNC(=O)c2ccc(-n3cncn3)c([N+](=O)[O-])c2)c1`, 5.46%. Next, `CCOC(=O)C1(CCc2ccccc2)CCN(C2Cc3ccccc3C2)CC1`: -64.8%; `CCOC(=O)N1CCN(C(=O)C2CC(=O)N(c3ccc(OC)cc3)C2c2ccc(OC)cc2)CC1` (stereo not shown): -13.2%. As to `COc1ccc(NC(=O)NCCCN2CCC(Cc3ccccc3)CC2)cc1`, the “hERG current change (%, negative = inhibition) at 10uM” value is given as -77.5%.

Turning to `O=[N+]([O-])c1ccc(N2CCOCC2)c2cccnc12`, the “hERG current change (%, negative = inhibition) at 10uM” value is -25%. With `Cc1onc(-c2ccccc2Cl)c1C(=O)Nc1nc2ccc(S(C)(=O)=O)cc2s1`, the “hERG current change (%, negative = inhibition) at 10uM” value is given as -2.5%. On to `CCOc1ccc2[nH]c3c(NCCN(CC)CC)ncnc3c2c1`, for which the “hERG current change (%, negative = inhibition) at 10uM” value was -71.6%.

`CCOc1cc2c(cc1OCC)-n1cccc1C(c1ccc(C)cc1C)NC2.Cl` (stereo not shown): the “hERG current change (%, negative = inhibition) at 10uM” value is given as -0.599%. Next, `Cc1ccc(C(C)NC(=O)c2cccnc2)cc1` (stereo not shown): 11.2%; `CCc1ccccc1NC(=O)CN(C)C(=O)CSc1nc2cc(Cl)ccc2s1`: 17.8%; `O=C(NC(=S)Nc1ccccc1N1CCCCC1)c1cccs1`: 6.21%. In the case of `O=C(CCN1C(=O)NC2(CCCC2)C1=O)Nc1cccc(S(=O)(=O)N2CCOCC2)c1`, the “hERG current change (%, negative = inhibition) at 10uM” value is on record as 10.7%. As to `COc1ccc(S(=O)(=O)N2CCCC(C(=O)O)C2)cc1Cl` (stereo not shown), the “hERG current change (%, negative = inhibition) at 10uM” value was found to be 6.43%.
